Our source for the composite z-score and z-score values is PubChem BioAssay.

The source made the active and inactive calls.

In assay [1] the test system is PRMT1 (protein arginine N-methyltransferase 1). The assay is described as follows: small molecules binding arginine methyltransferase PRMT1 – biochemical, small-molecule microarray, 635 nm fluorescence, primary screen (AID 1088).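 Note: binding of Prmt1 protein to compounds spotted on small-molecule microarray slides.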 The settings on record: higher = more signal.
A short description of assay [2]: growth effects on S. cerevisiae YJM789 – YJM789 clinical isolate, OD600, 24 h, basal, primary screen (AID 1089).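 Note: growth of clinical yeast isolate S. cerevisiae YJM 789 seeded 1000 cells per well; test concentration not given here.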 The settings on record: higher = more signal, called active from +8 up or from −8 down.
Assay [3] is described as follows: S. pombe growth modifiers, basal conditions – strain 972, OD600, 24 h, no modulator, primary screen (AID 1090).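 Note: basal condition with compound alone and no growth modifier present; test concentration not given here.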 The settings on record: S. pombe 972 growth, higher = more signal, called active from +8 up or from −8 down.
Assay [4] in a line: budding yeast growth modifiers under rapamycin – strain BY4716, OD600, 96 h, primary screen (AID 1091). Note: test concentration not given here. To be noted: S. cerevisiae BY4716 + rapamycin, higher = more signal, called active from +8 up or from −8 down.
For assay [5], the target named is Torsin-1A-interacting protein 2 (Homo sapiens) (UniProt Q8NFQ8). The assay is described as follows: small molecules binding lysate-expressed LULL1 – cell lysate, human LULL1 lysate, 635/667 nm fluorescence, primary screen (AID 1092).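 Note: probe is lysate of COS7 cells overexpressing human LULL1; score merges per-feature 667 nm fluorescence with signal-to-noise.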 The settings on record: small-molecule microarray, hLULL1 lysate binding, 635 nm fluorescence; higher = more signal.
Sequence of Torsin-1A-interacting protein 2 (Homo sapiens) (Q8NFQ8 whole entry, looked up): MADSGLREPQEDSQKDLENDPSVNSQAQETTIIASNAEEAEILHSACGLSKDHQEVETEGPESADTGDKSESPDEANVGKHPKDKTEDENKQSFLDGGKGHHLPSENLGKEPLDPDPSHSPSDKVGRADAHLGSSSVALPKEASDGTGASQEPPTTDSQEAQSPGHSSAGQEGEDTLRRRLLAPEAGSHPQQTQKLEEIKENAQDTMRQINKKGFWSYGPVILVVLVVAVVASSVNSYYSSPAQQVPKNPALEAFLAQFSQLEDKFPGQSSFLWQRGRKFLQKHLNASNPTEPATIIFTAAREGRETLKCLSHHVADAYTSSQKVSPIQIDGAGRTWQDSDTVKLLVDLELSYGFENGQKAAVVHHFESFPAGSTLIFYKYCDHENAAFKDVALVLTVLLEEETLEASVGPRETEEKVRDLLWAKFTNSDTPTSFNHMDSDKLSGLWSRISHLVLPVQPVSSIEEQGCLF
Assay [6] is described as follows: optical density change of DRC41 E. coli – strain DRC41, OD650, 24 h, E. coli filamentation project, primary screen (AID 1093).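 Note: MC1000 strain lacking acrAB efflux and sulA so SOS filamentation is blocked; test concentration not given here.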 The settings on record: E. coli DRC41 growth, higher = more signal, called active from +8 up or from −8 down.
A short description of assay [7]: probe aLefty2 binding to arrayed compounds – biochemical, biotinylated probe, 635/667 nm fluorescence, primary screen (AID 1094).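 Note: score merges spot fluorescence near 667 nm with spot signal-to-noise ratio.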 To be noted: small-molecule microarray, higher = more signal.
The subject of assay [8] is Noggin (protein binding on small-molecule microarray). The assay is described as follows: small molecules binding Noggin protein – biochemical, 635/667 nm fluorescence, primary screen (AID 1095).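 Note: score merges 667 nm feature fluorescence with signal to noise over triplicate slides.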 To be noted: 635 nm fluorescence, higher = more signal.
The target of assay [9] is Neurogenic locus notch homolog protein 3 (Homo sapiens) (UniProt Q9UM47). The assay can be described thus: small molecules binding NOTCH3 protein – biochemical, 635/667 nm fluorescence, primary screen (AID 1096). To be noted: small-molecule microarray, 635 nm fluorescence, higher = more signal.
Sequence of Neurogenic locus notch homolog protein 3 (Homo sapiens) (Q9UM47 whole entry, looked up): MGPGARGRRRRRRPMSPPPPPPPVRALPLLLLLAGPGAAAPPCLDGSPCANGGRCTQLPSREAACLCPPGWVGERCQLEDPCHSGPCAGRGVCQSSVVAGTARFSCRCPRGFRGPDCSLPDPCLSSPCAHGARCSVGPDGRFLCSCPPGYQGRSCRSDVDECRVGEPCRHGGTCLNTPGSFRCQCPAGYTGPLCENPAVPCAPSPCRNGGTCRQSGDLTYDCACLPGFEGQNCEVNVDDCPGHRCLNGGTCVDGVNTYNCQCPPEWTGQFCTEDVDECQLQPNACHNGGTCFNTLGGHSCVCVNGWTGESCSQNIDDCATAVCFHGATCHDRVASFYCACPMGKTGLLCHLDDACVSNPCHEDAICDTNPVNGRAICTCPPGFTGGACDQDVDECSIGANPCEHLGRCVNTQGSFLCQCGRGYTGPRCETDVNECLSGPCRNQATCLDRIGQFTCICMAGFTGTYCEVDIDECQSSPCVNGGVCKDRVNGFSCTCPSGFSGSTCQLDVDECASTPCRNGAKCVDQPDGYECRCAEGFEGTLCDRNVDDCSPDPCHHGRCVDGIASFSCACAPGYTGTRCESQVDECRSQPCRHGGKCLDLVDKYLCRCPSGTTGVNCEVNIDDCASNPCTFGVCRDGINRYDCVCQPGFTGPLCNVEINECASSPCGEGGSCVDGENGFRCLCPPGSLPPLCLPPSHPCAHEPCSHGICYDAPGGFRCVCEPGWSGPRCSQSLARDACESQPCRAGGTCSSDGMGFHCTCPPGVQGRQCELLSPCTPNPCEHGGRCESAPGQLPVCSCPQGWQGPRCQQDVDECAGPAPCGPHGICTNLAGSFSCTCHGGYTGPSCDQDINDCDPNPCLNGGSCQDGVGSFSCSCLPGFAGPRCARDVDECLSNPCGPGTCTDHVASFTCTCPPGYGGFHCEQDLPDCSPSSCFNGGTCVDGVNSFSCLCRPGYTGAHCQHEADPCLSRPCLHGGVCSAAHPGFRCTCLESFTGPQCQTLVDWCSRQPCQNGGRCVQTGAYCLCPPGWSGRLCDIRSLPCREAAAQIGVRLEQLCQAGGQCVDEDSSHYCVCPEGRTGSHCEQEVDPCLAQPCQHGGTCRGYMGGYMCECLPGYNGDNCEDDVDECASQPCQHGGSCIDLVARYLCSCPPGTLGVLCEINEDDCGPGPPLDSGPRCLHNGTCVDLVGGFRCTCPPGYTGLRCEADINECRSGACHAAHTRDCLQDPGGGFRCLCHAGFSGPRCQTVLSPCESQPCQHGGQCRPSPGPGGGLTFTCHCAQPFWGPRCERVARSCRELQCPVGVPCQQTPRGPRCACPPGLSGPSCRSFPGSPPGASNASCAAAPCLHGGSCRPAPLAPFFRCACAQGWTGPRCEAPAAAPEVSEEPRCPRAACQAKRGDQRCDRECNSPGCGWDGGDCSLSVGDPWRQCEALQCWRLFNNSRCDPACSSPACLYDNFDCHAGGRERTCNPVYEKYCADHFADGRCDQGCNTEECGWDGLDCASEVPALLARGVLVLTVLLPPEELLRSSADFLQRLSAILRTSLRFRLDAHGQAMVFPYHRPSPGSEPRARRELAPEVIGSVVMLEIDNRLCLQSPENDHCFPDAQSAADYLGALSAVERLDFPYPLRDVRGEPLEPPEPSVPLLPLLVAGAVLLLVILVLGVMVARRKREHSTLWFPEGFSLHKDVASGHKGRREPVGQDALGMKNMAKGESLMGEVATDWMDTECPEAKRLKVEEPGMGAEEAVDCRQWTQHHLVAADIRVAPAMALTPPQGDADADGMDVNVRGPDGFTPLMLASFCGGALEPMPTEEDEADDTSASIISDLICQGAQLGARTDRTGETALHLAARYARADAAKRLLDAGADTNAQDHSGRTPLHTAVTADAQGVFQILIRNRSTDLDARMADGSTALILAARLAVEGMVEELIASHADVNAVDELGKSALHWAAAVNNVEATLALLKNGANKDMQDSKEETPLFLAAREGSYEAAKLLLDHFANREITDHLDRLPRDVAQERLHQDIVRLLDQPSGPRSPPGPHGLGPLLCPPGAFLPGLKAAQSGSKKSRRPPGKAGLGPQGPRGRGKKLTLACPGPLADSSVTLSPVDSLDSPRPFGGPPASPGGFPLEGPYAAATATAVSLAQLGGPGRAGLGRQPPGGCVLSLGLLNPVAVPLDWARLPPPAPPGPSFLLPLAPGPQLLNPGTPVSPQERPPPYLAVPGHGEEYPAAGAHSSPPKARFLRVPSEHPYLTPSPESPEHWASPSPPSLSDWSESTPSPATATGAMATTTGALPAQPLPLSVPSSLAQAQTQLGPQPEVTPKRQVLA
The nature of assay [10]: probe aEGFR binding to arrayed compounds – biochemical, biotinylated probe, 635/667 nm fluorescence, primary screen (AID 1097).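 Note: probe is a biotinylated anti-EGFR antibody binding compounds printed on slides; score combines fluorescence near 667 nm and signal to noise of each spot.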 To be noted: small-molecule microarray, higher = more signal.
For assay [11], the system named is Plasmodium falciparum Sir2 (PF13_0152, Sir2A). The assay is described as follows: Plasmodium falciparum Sir2A binding compounds – biochemical, small-molecule microarray, 635 nm fluorescence, primary screen (AID 1098).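 Note: score merges spot fluorescence intensity with its signal-to-noise ratio.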 To be noted: fluorescence 635 nm, higher = more signal.
Assay [12] in a line: probe aDKK1 binding to arrayed compounds – biochemical, biotinylated probe, 635/667 nm fluorescence, primary screen (AID 1099).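 Note: score merges 667nm spot fluorescence with signal to noise across triplicate slides; reference of the scale not given here.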 The settings on record: small-molecule microarray, higher = more signal.
Assay [13] can be described thus: probe aCHRDL2 binding to arrayed compounds – biochemical, biotinylated probe, 635/667 nm fluorescence, primary screen (AID 1100). The settings on record: small-molecule microarray, higher = more signal.
Assay [14] can be described thus: change in splice reporter luminescence, either direction, cell-based, HEK293, spliceosome inhibition project, primary screen (AID 1101).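 Note: HEK293 cells carrying a splicing-competent luciferase reporter gene; test concentration not given here.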 The settings on record: HEK293 splicing luciferase reporter, 24 h, higher = more signal, called active from +8 up or from −8 down.
Assay [15] addresses Fibroblast growth factor 10 (Homo sapiens) (UniProt O15520). The assay is described as follows: compounds binding fibroblast growth factor 10 – biochemical, small-molecule microarray, 635 nm fluorescence, primary screen (AID 1102). To be noted: FGF10 binding, fluorescence 635 nm, higher = more signal.
Assay [16] has as its system glycogen synthase kinase-3 (GSK3A per assay name; protocol says GSK3B). The assay can be described thus: compounds binding glycogen synthase kinase-3 – biochemical, small-molecule microarray, 635 nm fluorescence, GSK3A, primary screen (AID 1103). Note: the record names both GSK3A and GSK3B. The settings on record: fluorescence 635 nm, higher = more signal.
Assay [17] deals with Epidermal growth factor receptor (Homo sapiens) (UniProt P00533). The assay can be described thus: compounds binding epidermal growth factor receptor – biochemical, small-molecule microarray, 635 nm fluorescence, primary screen (AID 1104).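 Note: score merges 667 nm emission intensity with spot signal to noise over triplicate slides.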 The settings on record: EGFR binding, higher = more signal.
Sequence of Epidermal growth factor receptor (Homo sapiens) (P00533 whole entry, looked up): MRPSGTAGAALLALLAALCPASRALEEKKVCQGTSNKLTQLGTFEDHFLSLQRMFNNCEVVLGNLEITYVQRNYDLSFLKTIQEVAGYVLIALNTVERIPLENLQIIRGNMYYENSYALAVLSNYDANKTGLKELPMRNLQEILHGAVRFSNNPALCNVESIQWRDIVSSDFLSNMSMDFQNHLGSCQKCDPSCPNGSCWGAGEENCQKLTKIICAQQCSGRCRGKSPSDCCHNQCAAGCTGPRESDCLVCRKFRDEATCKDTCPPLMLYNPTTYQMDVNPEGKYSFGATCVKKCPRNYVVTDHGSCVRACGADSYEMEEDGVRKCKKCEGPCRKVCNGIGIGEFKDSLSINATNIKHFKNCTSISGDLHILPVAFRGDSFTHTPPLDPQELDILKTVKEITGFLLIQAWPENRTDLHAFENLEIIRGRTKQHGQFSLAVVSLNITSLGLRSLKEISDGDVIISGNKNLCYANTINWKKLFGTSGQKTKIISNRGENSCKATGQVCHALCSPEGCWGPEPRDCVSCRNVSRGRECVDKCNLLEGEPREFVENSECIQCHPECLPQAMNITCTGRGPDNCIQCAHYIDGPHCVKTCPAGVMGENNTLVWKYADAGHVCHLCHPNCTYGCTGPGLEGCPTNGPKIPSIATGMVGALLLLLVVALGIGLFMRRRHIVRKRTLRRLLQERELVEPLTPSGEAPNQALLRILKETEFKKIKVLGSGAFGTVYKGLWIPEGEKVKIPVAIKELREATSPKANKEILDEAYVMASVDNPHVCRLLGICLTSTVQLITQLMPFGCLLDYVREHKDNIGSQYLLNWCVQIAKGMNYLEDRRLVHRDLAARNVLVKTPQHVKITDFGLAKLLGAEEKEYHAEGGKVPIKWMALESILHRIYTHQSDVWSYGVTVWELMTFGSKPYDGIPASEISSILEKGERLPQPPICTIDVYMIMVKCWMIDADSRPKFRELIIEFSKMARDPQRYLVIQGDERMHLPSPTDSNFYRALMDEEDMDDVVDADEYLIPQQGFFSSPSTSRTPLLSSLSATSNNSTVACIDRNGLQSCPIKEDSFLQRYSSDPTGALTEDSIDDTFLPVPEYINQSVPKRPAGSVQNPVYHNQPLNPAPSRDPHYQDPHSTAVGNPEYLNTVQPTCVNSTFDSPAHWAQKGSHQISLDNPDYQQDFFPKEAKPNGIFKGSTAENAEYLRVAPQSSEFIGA
Assay [18] deals with Follistatin-related protein 3 (Homo sapiens) (UniProt O95633). The assay is described as follows: compounds binding follistatin-related protein 3 – biochemical, small-molecule microarray, 635 nm fluorescence, primary screen (AID 1105).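 Note: score merges emission near 667 nm and signal to noise per printed spot across three slides.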 The settings on record: FSTL3 binding, higher = more signal.
Sequence of Follistatin-related protein 3 (Homo sapiens) (O95633 whole entry, looked up): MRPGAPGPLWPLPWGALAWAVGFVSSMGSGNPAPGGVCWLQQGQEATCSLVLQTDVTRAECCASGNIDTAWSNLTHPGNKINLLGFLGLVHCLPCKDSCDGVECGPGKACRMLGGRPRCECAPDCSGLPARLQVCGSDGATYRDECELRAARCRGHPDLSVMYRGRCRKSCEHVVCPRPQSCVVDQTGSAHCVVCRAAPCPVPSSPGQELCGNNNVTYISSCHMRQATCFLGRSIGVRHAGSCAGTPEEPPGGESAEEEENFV
Assay [19] has as its target Dickkopf-related protein 1 (Homo sapiens) (UniProt O94907). The assay can be described thus: small molecules binding DKK1 protein – biochemical, small-molecule microarray, 635 nm fluorescence scan, primary screen (AID 1106).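 Note: score merges emission near 667 nm with signal to noise over three replicate slides.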 The settings on record: higher = more signal.
Assay [20] deals with Inhibin beta A chain (activin A). The assay is described as follows: small molecules binding activin A – biochemical, small-molecule microarray, 635 nm fluorescence scan, primary screen (AID 1107).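 Note: mouse activin A protein probed at 4.33 µg/mL on printed slides; score merges bound-protein fluorescence near 667 nm with spot signal-to-noise.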 The settings on record: INHBA, higher = more signal.

Sequence of Dickkopf-related protein 1 (Homo sapiens) (O94907 whole entry, looked up): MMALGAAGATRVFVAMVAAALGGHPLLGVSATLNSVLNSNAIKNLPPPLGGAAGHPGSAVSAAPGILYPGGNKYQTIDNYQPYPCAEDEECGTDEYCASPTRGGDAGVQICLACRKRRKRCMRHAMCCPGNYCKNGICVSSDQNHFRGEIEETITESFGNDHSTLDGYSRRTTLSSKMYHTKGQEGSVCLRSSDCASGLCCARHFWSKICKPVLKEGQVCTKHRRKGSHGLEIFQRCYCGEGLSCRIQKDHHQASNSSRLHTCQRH
Sequence of Fibroblast growth factor 10 (Homo sapiens) (O15520 whole entry, looked up): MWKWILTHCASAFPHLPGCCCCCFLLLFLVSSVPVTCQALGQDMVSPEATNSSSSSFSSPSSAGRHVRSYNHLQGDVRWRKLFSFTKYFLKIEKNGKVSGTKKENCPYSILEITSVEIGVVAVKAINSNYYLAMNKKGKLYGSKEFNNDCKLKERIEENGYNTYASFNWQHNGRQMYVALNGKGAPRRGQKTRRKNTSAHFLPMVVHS

Take `CCc1cc2c(nc1CC)CCN(CCC(C)=NO[C@@H](C)c1cn([C@H](CO)Cc3ccccc3)nn1)C2`: the composite z-score in assay [1] is -0.329; in assay [5] it was 0.559; in assay [7], 0.0336; in assay [8], 0.42; in [9], 0.438; in [10], -0.0679. Also, the composite z-score was 0.6 in assay [11]; -0.102 in assay [12]; 0.0143 in assay [13]; -0.122 in assay [15]; -0.32 in [16]; 0.253 in [17]. The composite z-score in assay [18] turned out to be 0.474; in assay [19], 0.436; in assay [20], 1.29. For the same compound, the z-score in assay [2] is 0.687 (inactive); in assay [3], 0.22 (inactive); in [4], -0.215 (inactive); in assay [6] it was -0.189 (inactive); in assay [14], 0.113 (inactive).

For `C=CC1=C[C@H](O)[C@@H]2O[C@@H]2C12OCCCO2`, the composite z-score in [1] was -0.12; in assay [5] it was -0.119; in assay [7] it was -0.244; in [8] it was 0.412; in assay [9], -0.239; in assay [10], 0.009. Also, the composite z-score was 0.139 in assay [11]; -0.296 in [12]; -0.136 in assay [13]; 0.351 in assay [15]; 1.03 in assay [16]; -0.547 in assay [17]. Further, the composite z-score is -0.0047 in [18], -0.137 in [19] and 0.551 in [20]. Moreover, the z-score in [2] was -0.532 (inactive); in assay [3] it was 0.199 (inactive); in assay [4] it was -0.138 (inactive); in assay [6] it was -0.0339 (inactive); in [14], 0.404 (inactive).

In the case of `CC(C)(C)N1C(=O)[C@H]2[C@H]3[C@H](O)[C@H](O)CC(=O)[C@H]3CC[C@H]2C1=O`, the composite z-score was 0.729 in assay [1]; 0.46 in assay [5]; -0.211 in assay [7]; 0.344 in assay [8]; 0.611 in [9]; -0.0333 in [10]. Moreover, the composite z-score in [11] was 0.0159; in assay [12], -0.282; in assay [13], -0.674; in [15] it was 0.287; in assay [16], 0.694; in [17], 0.456. Further, the composite z-score is 0.426 in assay [18], 0.624 in assay [19] and -0.167 in assay [20]. The z-score in [2] is 0.445 (inactive); in assay [3] it was -0.109 (inactive); in assay [4] it was 0.85 (inactive); in [6] it was -0.29 (inactive); in assay [14], -0.432 (inactive).

Regarding `CC(C)CON=C1C[C@@H](O)[C@@H](O)[C@@H]2[C@@H]3C(=O)N(C4CCCCC4)C(=O)[C@@H]3CC[C@H]12`, the composite z-score was 1.42 in [1]; 1.1 in [5]; -0.0396 in assay [7]; 0.683 in [8]; 1.13 in assay [9]; -0.0817 in [10]. Moreover, the composite z-score in assay [11] was 0.209; in [12] it was 0.0948; in assay [13], -0.106; in assay [15], 0.74; in [16], 0.842; in [17], 0.362. Further, the composite z-score in assay [18] was 0.611; in [19], 0.544; in [20], -0.312. Also, the z-score in assay [2] was 0.0058 (inactive); in [3] it was 0.303 (inactive); in assay [4] it was -0.393 (inactive); in assay [6] it was 0.411 (inactive); in assay [14], 0.00397 (inactive).

Regarding `COc1ccc(O[C@H]2C=C[C@@H](c3ccccc3)O[C@@H]2COC(=O)CCC(C)=NO[C@@H]2O[C@H](COC(C)=O)[C@@H](OC(C)=O)[C@H](OC(C)=O)[C@H]2OC(C)=O)cc1`, the composite z-score in [1] is 1.44; in assay [5] it was 0.727; in assay [7], -0.253; in assay [8], 0.749; in assay [9], 1.1; in assay [10] it was -0.0271. For the same compound, the composite z-score in assay [11] was 0.538; in assay [12], -0.397; in assay [13] it was -0.374; in [15] it was 0.799; in assay [16], 1.01; in assay [17], 0.609. Further, the composite z-score in assay [18] was 1.12; in [19], 0.275; in [20], -0.116. Moreover, the z-score is 1.2 (inactive) in [2]; 1.03 (inactive) in assay [3]; 0.865 (inactive) in assay [4]; 0.271 (inactive) in assay [6]; -0.315 (inactive) in assay [14].

Regarding `C[C@@H](ON=C1[C@H]2CCn3c(=O)n(-c4ccccc4)c(=O)n3[C@H]2[C@H](O)[C@@H]2O[C@H]12)c1cn([C@@H]2COC[C@H]2O)nn1`, the composite z-score is 0.556 in assay [1]; -0.219 in [5]; -0.152 in assay [7]; 0.57 in assay [8]; 0.72 in [9]; -0.0788 in [10]. Further, the composite z-score in assay [11] is 0.507; in assay [12], -0.235; in [13], -0.511; in [15] it was 0.31; in [16] it was 0.555; in [17] it was 0.702. The composite z-score came out at 0.51 in assay [18], 0.446 in [19] and 0.0788 in assay [20]. Further, the z-score is -0.638 (inactive) in assay [2]; 0.636 (inactive) in assay [3]; 0.0921 (inactive) in assay [4]; 0.389 (inactive) in [6]; 0.413 (inactive) in [14].

Regarding `O=C(NN=C1C[C@@H](O)[C@@H](O)[C@@H]2[C@@H]3C(=O)N(Cc4ccccc4)C(=O)[C@@H]3CC[C@@H]12)OCc1ccccc1`, the composite z-score in assay [1] is -0.395; in assay [5], -0.802; in assay [7] it was -0.112; in assay [8], 0.509; in assay [9], 0.188; in assay [10], 0.0551. Besides, the composite z-score is 0.0168 in [11]; -0.293 in [12]; -0.284 in assay [13]; 0.0818 in [15]; 0.329 in assay [16]; 0.263 in assay [17]. Moreover, the composite z-score in assay [18] was determined as 0.31; in [19], 0.357; in [20] it was 0.198. In addition, the z-score in assay [2] was -0.227 (inactive); in assay [3], -0.148 (inactive); in assay [4], -0.413 (inactive); in [6] it was 0.258 (inactive); in [14] it was -0.566 (inactive).

For `COc1ccc(O[C@H]2C=C[C@@H](c3ccccc3)O[C@@H]2CON=C(C)CCC(=O)OC[C@H]2O[C@H](c3ccccc3)C=C[C@@H]2Oc2ccc(OC)cc2)cc1`, the composite z-score was -2.44 in assay [1]; -1.78 in assay [5]; -0.294 in assay [7]; -0.769 in assay [8]; 0.0708 in [9]; -0.267 in assay [10]. Also, the composite z-score in assay [11] is 0.0844; in assay [12], -0.252; in assay [13], 0.2; in assay [15] it was -1.19; in assay [16], -1.59; in assay [17] it was -1.63. Besides, the composite z-score in assay [18] was -1.25; in assay [19] it was -0.591; in [20] it was 0.95. For the same compound, the z-score in [2] is 0.76 (inactive); in [3], 0.91 (inactive); in assay [4], 0.525 (inactive); in assay [6], -0.0503 (inactive); in assay [14], 0.114 (inactive).

On to `CCOC(=O)[C@H](CC(C)C)NC(=O)CCC1CC(OC(=O)NCc2cccc3ccccc23)CC2(CCCC(COC(=O)NCCCN3CCCC3=O)O2)O1` (stereo not given in full), for which the composite z-score was 1.4 in assay [1]; 1.68 in assay [5]; -0.0998 in assay [7]; 0.822 in assay [8]; 1.12 in assay [9]; -0.0238 in [10]. The composite z-score is 0.389 in assay [11]; -0.171 in assay [12]; -0.38 in [13]; 0.408 in [15]; 0.819 in [16]; 0.384 in [17]. For the same compound, the composite z-score in assay [18] came to 0.787; in assay [19] it was 0.583; in assay [20], 0.0612. Also, the z-score in [2] was -0.139 (inactive); in assay [3], 0.409 (inactive); in assay [4], -0.224 (inactive); in assay [6], -0.165 (inactive); in assay [14], -0.406 (inactive).
